# Results published in PubChem BioAssay AID602340 (Broad Institute, 2012).
# Several values for one entry are separate records, joined by “and”; a condition that tells them apart may be missing. Identical values can stand only once. Hit rate of the full screen: of about 330,000 compounds, about 2,600 (0.79%) were called active.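 How the source made its calls: active means mean ATP rescue above about 67%, or every replicate alone reaching that limit (limit read from the data, passing the limit was not always enough); inconclusive means no clear call, values can overlap the other calls; inactive means mean under the limit and some replicate under it.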 This excerpt belongs to a sample that is enriched for actives. Some structures have more than one record in an assay (separate samples or runs), and their calls can disagree.
# Experiment: suppressors of statin myotoxicity in C2C12 myotubes, primary screen, cell-based, single point, plate reader (AID 602340);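 further: myotubes were challenged with 10 µM simvastatin during compound exposure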
# Conditions: C2C12 myotubes + simvastatin, ATP luminescence, 48 h; at 7.49 µM; stronger effect = higher value; scaled: DMSO 0, geranylgeraniol control 100
row,Structure (SMILES),rescue of ATP level
1,C[C@@H]1CN([C@@H](C)CO)C(=O)Cc2cc(NS(=O)(=O)c3ccc(Cl)cc3)ccc2O[C@H]1CN(C)C(=O)Nc1cccc2ccccc12,25% (inactive)
2,OCCCNC(c1ccccc1)c1ccc(O)cc1 (configuration not stated),116% (active)
3,Cc1ccc(C2(c3ccc(C)cc3)NC(=O)N(Cc3c(C)noc3C)C2=O)cc1,195% (active)
4,C[C@@H]1CN([C@@H](C)CO)C(=O)c2cccc(NC(=O)Nc3ccc(F)cc3)c2O[C@@H]1CN(C)C(=O)Nc1ccccc1,7.96% (inactive)
5,COc1ccc(/C(C)=N/NC(=O)c2ccc3nc[nH]c3c2)cc1,-52.1% (inactive)
6,CCS(=O)(=O)N1CCC(C(=O)N2CCN(c3ccccc3)CC2)CC1,2.16% (inactive)
7,COc1ccc(NC(=O)N(C)C[C@H]2Oc3ncc(C#C[C@@H](C)O)cc3C(=O)N([C@H](C)CO)C[C@H]2C)cc1,12.8% (inactive) and -6.34% (inactive) and 21.2% (inactive)
8,Cc1nn(Cc2ccccc2Cl)c(C)c1NC(=O)Cn1nc([N+](=O)[O-])c(Cl)c1C,13.1% (inactive)
9,O=C(NCc1ccco1)c1ccc(Cn2c(=O)c3sccc3n(Cc3ccc(F)cc3)c2=O)cc1,-13.7% (inactive)
10,CN(C)CCCNC(=O)C[C@H]1C=C[C@@H](NC(=O)Cc2cccnc2)[C@H](CO)O1,-16.4% (inactive)
11,CO[C@@H]1CN(C)C(=O)c2cc(NC(=O)c3cccc(F)c3)ccc2OC[C@H](C)N(C)C[C@@H]1C,6.21% (inactive)
12,C[C@@H]1CN([C@@H](C)CO)C(=O)c2cccc(NS(=O)(=O)c3ccc(F)cc3)c2O[C@H]1CN(C)C(=O)NC1CCCCC1,88.2% (active) and -10.4% (inactive)
13,CCN1CCN(CCCCOc2ccccc2F)CC1,12.7% (inactive)
14,CN1C(=O)c2cc(NS(C)(=O)=O)ccc2OC[C@@H]2O[C@@H](CC(=O)NCc3ccc(-c4ccccc4)cc3)CC[C@H]21,21.8% (inactive)
15,Cc1noc(C)c1S(=O)(=O)N(C)C[C@@H]1Oc2c(NS(=O)(=O)c3cn(C)cn3)cccc2C(=O)N([C@@H](C)CO)C[C@H]1C,5.29% (inactive)
16,CN(C)C(=O)C[C@@H]1CC[C@H](NC(=O)NC2CCCCC2)[C@@H](CO)O1,-1.33% (inactive)
17,C[C@H]1CN([C@@H](C)CO)C(=O)c2cc(C#CC3CCCCC3)cnc2O[C@@H]1CN(C)C(=O)Cc1ccccn1,16.9% (inactive)
18,Nc1ccc(C(=O)OCC(=O)NC2CCS(=O)(=O)C2)cc1[N+](=O)[O-] (configuration not stated),-3.1% (inactive)
19,O=C(NCc1ccc(Cl)c(Cl)c1)c1cccnc1,106% (active)
20,C[C@H]1CN([C@@H](C)CO)C(=O)Cc2cc(NC(=O)Cn3cnnn3)ccc2O[C@H]1CN(C)Cc1ccc(C(=O)O)cc1,-21.6% (inactive)
21,COc1ccc(S(=O)(=O)N/N=C\c2ccc(OC)c(COc3ccc(C)cc3[N+](=O)[O-])c2)cc1,99.4% (active)

row,Structure (SMILES),rescue of ATP level
1,O=C(Nc1ccccc1)Oc1cccc2cccnc12,101% (active)
2,CCOC(=O)CN1CC23C=CC(O2)C(C(=O)Nc2ccc(F)cc2)C3C1=O (configuration not stated),97% (active)
3,CCCc1ccc(-c2csc(NC(=O)Cc3cccs3)n2)cc1,20.4% (inactive)
4,COc1cc(=O)[nH]c(=O)n1C(=O)Cc1ccccc1,89.8% (active)
5,Cc1nc(-c2ccc(F)cc2)c(CC(=O)N2CCN(S(=O)(=O)c3ccc(F)cc3)CC2)s1,-5.66% (inactive)
6,COc1cccc(NC(=O)N(C)C[C@@H]2Oc3ncc(Br)cc3C(=O)N([C@@H](C)CO)C[C@H]2C)c1,17.2% (inactive)
7,COc1ccc(CN(C)C[C@H]2OCc3cn(nn3)CCCC(=O)N([C@@H](C)CO)C[C@@H]2C)cc1,11.6% (inactive)
8,Cc1ccc(S(=O)(=O)N/N=C\c2cc3c(cc2[N+](=O)[O-])OCO3)cc1,2.88% (inactive)
9,O=C(Nc1cccc(Cl)c1)N[C@H]1CC[C@H](CCNC(=O)C2CCOCC2)O[C@H]1CO,-25.3% (inactive)
10,COCC(=O)Nc1ccc2c(c1)[C@H]1C[C@H](CC(=O)NCc3cccnc3)O[C@H](CO)[C@H]1O2,-1.76% (inactive)
11,COc1cc(/C=N\NC(=O)CNC(=O)c2cccc([N+](=O)[O-])c2)ccc1O,110% (active)
12,Cc1ccc(S(=O)(=O)Nc2ccc3c(c2)CC(=O)N([C@H](C)CO)C[C@@H](C)[C@H](CN(C)Cc2ccc(C(F)(F)F)cc2)O3)cc1,110% (active)
13,CC(=O)c1ccc(NC(=O)c2cc(-c3cccs3)on2)cc1,-12.8% (inactive)
14,CCOC(=O)Nc1ccc(NC(=O)OCC)cc1,-0.0995% (inactive)
15,C[C@@H]1CN([C@H](C)CO)C(=O)c2cc(-c3ccc(C(=O)N(C)C)cc3)cnc2O[C@H]1CN(C)C(=O)C1CC1,5.72% (inactive)
16,CC(C)NC(=O)Nc1ccc2c(c1)CC(=O)N([C@@H](C)CO)C[C@@H](C)[C@@H](CN(C)S(=O)(=O)c1ccccc1)O2,-17% (inactive)
17,COc1ccc(NC(=O)CNC(=O)Cc2ccccc2)cc1OC,-3.67% (inactive)
18,Cc1ccnc(NC(=O)CCNS(=O)(=O)c2ccc(C)c(C)c2)c1,0.26% (inactive)
19,Cc1ccc(S(=O)(=O)N2[C@@H](c3ccccc3F)C(C(=O)O)=CC[C@H]2c2ccc(Cl)cc2)cc1,21.4% (inactive)
20,CCCNC(=O)N1C[C@H]2[C@@H](c3ccccc31)[C@H](CO)N2C(=O)NC(C)C,-5.25% (inactive)
21,C[C@H]1CN([C@@H](C)CO)S(=O)(=O)c2ccc(Br)cc2O[C@H]1CN(C)C(=O)C1CC1,4.28% (inactive)
